USP28 block – human USP28 deubiquitinase inhibition; 47,000 compounds, 3% hits; purified USP28, Ub-rhodamine cleavage fluorescence, 30 min; AID 1645857; Q96RU2; inhibition, % at 25 µM
USP17 inh – human USP17-like deubiquitinase inhibition | inhibition, % at 50 µM | purified USP17, Ub-rhodamine cleavage fluorescence, 3 h | 47,000 compounds, 6.5% hits
USP30 block – blocks human USP30 ubiquitin-rhodamine cleavage | Q70CQ3 | purified USP30, Ub-rhodamine cleavage fluorescence | inhibition, % at 25 µM | 47,000 compounds, 5.3% hits | AID 1645860
USP8 block – blocks human USP8 ubiquitin-rhodamine cleavage | P40818 | purified USP8, Ub-rhodamine cleavage fluorescence, 30 min | inhibition, % at 20 µM | 47,000 compounds, 4.2% hits
* = called active by the depositor; · = not tested or not shown. Compounds with a hit are over-represented: about 13% of the library has one in this group of screens. Cut-off read from the data, not from the text of the source: active = inhibition above about 30%; inactive = the rest.

SMILES	USP28 block	USP17 inh	USP30 block	USP8 block
Cc1ccc(-n2nc(C(=O)Nc3cccnc3)c3ncn(C)c(=O)c32)cc1	16	27	17	-5
COc1ccc(C(=O)Nc2ccc3c(c2)OCCCO3)cn1	32*	0	4	-11
COCC1CN(C(=O)c2ccnnc2)Cc2cnn(CC3CCCC3)c21 (stereo unspecified)	-15	-13	-31	-2
COc1ccccc1C1CC(c2ccccc2)N(C(=O)CC(C)C)c2ncnn21 (stereo unspecified)	14	27	31*	4
CC1CCCN(C(=O)c2cn(-c3cc(N4CCCCC4)ncn3)cn2)C1 (stereo unspecified)	13	6	8	-4
COc1cc(C(=O)Nc2cc(-c3ccc(F)c(F)c3)no2)cc(OC)c1OC	-15	-9	-22	43*
O=C(Nc1ccccn1)c1noc2c1CCc1sccc1-2	3	37*	-51	88*
Cc1ccc(-c2ncc(C(=O)Nc3c(F)cccc3F)c(-c3ccncc3)n2)cc1	-109	-135	-469	61*
Cc1ccc(C(=O)c2cn(CC(=O)Nc3ccc(C(C)C)cc3)c3ccc(C)cc3c2=O)cc1	·	10	·	-1
Cc1nn(C)c(NC(=O)Nc2ccc(F)cc2F)c1C1=CCCCC1	-11	0	-8	-2
O=C(COC(=O)c1ccccc1Nc1ccccc1)Nc1ccc2ccccc2c1	-6	0	-7	5
COc1ccc(Cl)cc1Nc1ncnc2sccc12	·	52*	·	-26
COc1ccc(Cn2nnc(-c3cccc(F)c3)n2)cc1F	49*	5	2	-33
Cc1cccc(OCC(=O)Nc2ccc3nc(C)sc3c2)c1	-27	-37	-342	-15
O=C(CSc1nnnn1-c1ccc(O)cc1)NCc1cccc(C(=O)O)c1	6	-17	-31	-91
CNc1cccc(C2CN(C(=O)c3ccc(OC)c(F)c3)CCO2)n1 (stereo unspecified)	0	-4	-10	-55
CCc1nc(SCC(=O)Nc2cc(C)ccc2OC)c2oc3ccccc3c2n1	3	41*	42*	5
CC(=O)c1ccc(N2C(=O)[C@H]3Cc4c([nH]c5ccccc45)CN3C2=O)cc1	7	44*	10	28
COc1ccc(NC(=O)Cn2c(=O)n(CCCCC(=O)NCc3ccco3)c(=O)c3ccccc32)cc1Cl	-4	-18	-6	1
CCOC(=O)c1ccc(NC(=O)C2CCN(c3nccc4sccc34)CC2)cc1	18	15	-61	54*
CCOC(=O)c1cc2c(ccn2C)n1Cc1ccccc1C#N	-63	-23	-322	26
CCN1C[C@H]2COc3ccc(C)cc3[C@H]2N(C(=O)COC)CCC1=O	-3	-4	7	0
CCc1ccc(-n2c(C)cc(/C=C3\C(=N)N4N=CSC4=NC3=O)c2C)cc1	-136	46*	-433	62*
Fc1cc2c(c(CSc3nnc4ccccn34)c1)OC(c1ccccc1)OC2 (stereo unspecified)	18	29	18	49*
Cc1ccc(NC(=O)c2ccc3nn(CC(=O)Nc4ccc(C)cc4C)c(=O)n3c2)cc1	-19	-18	-50	53*
SMILES	USP28 block	USP17 inh	USP30 block	USP8 block
O=C(Cn1cnc2c(cnn2-c2ccccc2)c1=O)Nc1cccc([N+](=O)[O-])c1	-12	42*	-20	15
CC(C)(C)Cc1nnc(-c2cnc3onc(C4CCCC4)c3c2)o1	6	7	-36	35*
COc1ccc(-c2noc(CCC3CCCC3)n2)cc1OC	-4	4	-10	0
Cc1ccc(C(=O)c2cn(CC(=O)Nc3ccc(F)c(F)c3)c3ccc(F)cc3c2=O)cc1	-18	-9	-102	-10
OCCNc1nc(-c2ccccc2)nc2c1oc1ccccc12	18	60*	71*	-10
Cc1sc(NC(=O)Cn2nnc3ccccc3c2=O)nc1-c1ccc2c(c1)CCN2C(=O)C(C)C	·	56*	·	14
COc1ccc(Br)cc1CNC(=O)c1cc2occc2n1C	-17	2	-117	-47
O=c1ccc(-c2noc(CCC3CCCC3)n2)c[nH]1	43*	-8	-1	-2
Cc1nc(-c2cc(S(=O)(=O)N3CCCC3)c(C)n2C)sc1C(=O)N1CCCCC1	-12	-1	-15	-5
O=S(=O)(c1ccc(-c2noc(COc3ccccc3)n2)cc1)N1CCOCC1	-19	14	-8	0
CCOC(=O)N1CCN(C(=O)c2[nH]nc3c2COc2ccccc2-3)CC1	0	-2	4	1
O=C(Nc1ccc2n[nH]nc2c1)c1ccc(Cl)c(Cl)c1	17	51*	53*	0
CC(C)C(=O)N1CC[C@@H]2CN(CCc3ccccc3)S(=O)(=O)[C@@H]2CC1	3	5	16	8
FC(F)(F)c1cc(C(F)(F)F)c2sc(Nc3ccccc3)nc2n1	20	5	12	92*
Cc1ccc(-c2nc(N3CCCC(O)C3)ncc2-c2cnccn2)s1 (stereo unspecified)	-24	73*	-139	18
O=S(=O)(c1c(F)cccc1F)N1CCCC(c2nnc(C(F)(F)F)o2)C1 (stereo unspecified)	8	6	26	24
O=C(Nc1cccc2ccccc12)C1CCCN(S(=O)(=O)Cc2ccccc2Cl)C1 (stereo unspecified)	0	22	9	16
Cc1ccccc1-c1nnc(-c2ccc(C(=O)N(C)Cc3cccc(F)c3)cc2)o1	20	23	40*	16
CC(=O)c1ccc(NC(=O)COC(=O)c2c[nH]c3ccccc23)cc1	·	34*	·	0
Cc1ccccc1Cn1c(=O)n(CCC(=O)NCc2ccco2)c(=O)c2ccccc21	6	-2	-5	38*
O=C(Nc1cccnc1)c1c(O)c2cccc3c2n(c1=O)CCC3	2	13	-13	0
CCOc1ccc(C(=O)NCC(=O)N2CCN(c3ccccn3)CC2)cc1	11	4	5	20
CCn1c(=O)c(C(=O)NCc2ccc(C)cc2)nc2cccnc21	-32	·	-16	-50
Fc1ccc(-c2noc([C@@H]3CCCN3Cc3cnc4ccccc4c3)n2)nc1	-1	-3	1	-1
O=C(NCCc1ccccc1F)c1cn2cc(Cl)ccc2n1	18	28	61*	24
COc1ccc(NC(=O)CCc2c(C)c3c(C)nn(-c4ccccc4)c3n(C)c2=O)c(OC)c1	-1	-3	30*	-3
